Reference: PubChem BioAssay (NCI)
This is part of a sample that, as a whole, favours compounds with a hit. Of some 79,000 tested, about 15% had one in any assay. Active and inactive are the calls of the source. Rule as the data show it: active = growth inhibition above about 70%; inactive = the rest.

What was measured:
[1] = NCI Yeast Anticancer Drug Screen. Data for the rad50 strain (AID 155);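 also: 0% = growth of vehicle-only cultures of the same strain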; conditions: S. cerevisiae rad50 strain growth inhibition; at 50.0 µM; hits give high values
Method in brief: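 Vehicle-treated cultures provide the reference for the growth inhibition reported for compound-exposed, repair-deficient yeast.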

[2] = NCI Yeast Anticancer Drug Screen. Data for the mec2-1 strain (AID 157); conditions: S. cerevisiae mec2-1 strain, at 50.0 µM, hits give high values
Method in brief: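 Using mec2-1 yeast: add compound, measure growth, express inhibition versus vehicle-treated cultures.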

[3] = NCI Yeast Anticancer Drug Screen. Data for the sgs1 mgt1 strain (AID 161);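 also: 0% = growth of cultures given vehicle only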; conditions: S. cerevisiae sgs1 mgt1 strain, at 50.0 µM, hits give high values
Method in brief: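 Growth of a repair-deficient yeast mutant was monitored after compound treatment and expressed as inhibition relative to vehicle-treated cultures.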

[4] = NCI Yeast Anticancer Drug Screen. Data for the cln2 rad14 strain (AID 165);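 also: 0% = growth equal to vehicle treated cultures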; conditions: S. cerevisiae cln2 rad14 strain, at 50.0 µM, hits give high values
Method in brief: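 Yeast strain cln2 rad14, bearing defects in cell cycle control and DNA repair, serves as the test system; values reflect growth inhibition compared with vehicle.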

[5] = NCI Yeast Anticancer Drug Screen. Data for the bub3 strain (AID 167); conditions: S. cerevisiae bub3 mutant strain, at 50.0 µM, hits give high values
Method in brief: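 Mutant yeast screening strain plus compound; vehicle-treated cultures serve as the 0% inhibition reference.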

[6] = NCI Yeast Anticancer Drug Screen. Data for the mlh1 rad18 strain (AID 175); conditions: S. cerevisiae mlh1 rad18 strain growth inhibition; at 50.0 µM; hits give high values
Method in brief: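 Steps: expose repair-defective yeast to compound; measure growth; express inhibition against vehicle-treated controls.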

Measured: growth inhibition

CC1c2ccccc2-c2ccccc2N1C(=O)c1cccc(C(=O)N2c3ccccc3-c3ccccc3C2C)n1 (stereo unspecified)
inactive: [1] 26.3% | [2] 11.6% | [3] -6.75% | [4] -1.9% | [5] -2.1% | [6] 18.1%

Cc1nc(N)[nH]c(=O)c1CCCNC(=O)c1cccc([N+](=O)[O-])c1
inactive: [1] -1.55% | [2] 2.65% | [3] 11.4% | [4] -4.7% | [5] 30.5% | [6] 18.6%

CCC1(C)C=Cc2c(cc(OC)c3c(=O)c4ccccc4n(C)c23)O1 (stereo unspecified)
inactive: [1] -21.8% | [2] -27.4% | [3] -33.8% | [4] -19.6% | [5] 4.05% | [6] -26.4%

CC1CCCC(C)(c2ccccc2)/C1=N\Nc1ccc([N+](=O)[O-])cc1[N+](=O)[O-] (stereo unspecified)
inactive: [1] 36.2% | [2] 13.9% | [3] 9.65% | [4] 18% | [5] 2.1% | [6] 29.9%

CCCCC(C=O)(CC)CCC#N (stereo unspecified)
inactive: [1] 45.1% | [2] -2.55% | [3] 46.3% | [4] -17.9% | [5] -16.1% | [6] 42.2%

CCCCCCCCCCCC(=O)N(CCCCCCCCCCC(=O)O)CC(O)C(O)C(OC1OC(CO)C(O)C(O)C1O)C(O)CO (stereo unspecified)
inactive: [1] 65.3% | [2] 12.8% | [4] 32.2% | [6] 20.3%
active: [3] 85.8% | [5] 86.3%

COc1cc2c(cc1OC)C(=O)/C(=C/c1ccccc1)C2
inactive: [1] -16.4% | [2] -0.85% | [3] -6.4% | [4] 15.2% | [5] 36% | [6] 9.6%

CCOC(=O)NC(=O)c1cn(C2CCCCC2)c(=O)[nH]c1=O
inactive: [1] -14.2% | [2] -3.95% | [3] -5.9% | [4] 21.9% | [5] -0.7% | [6] 3.35%

CCc1onc(-c2noc(CC)c2C)c1C
inactive: [1] -5.35% | [2] 6.5% | [3] 0.25% | [4] -9.35% | [5] -1.5% | [6] 12.3%

CCOC(=O)C(C)(C)C(O)C(C)C (stereo unspecified)
inactive: [1] 20.7% | [2] -18.8% | [3] -15.2% | [4] 48.4% | [5] -12.7% | [6] 3.95%

CSc1nc2c(ncn2C2OCC(O)C(O)C2O)c(=O)n1C (stereo unspecified)
inactive: [1] 12% | [2] 7.7% | [3] -24.2% | [4] 29.6% | [5] -4.35% | [6] 15.6%

COc1ccccc1NC(=S)N/C=C(\C#N)c1nc2ccccc2s1
inactive: [1] -28.4% | [2] 5.95% | [3] -8.9% | [4] 3.45% | [5] 2.3% | [6] -3%

Nc1ncnc(N)c1NC(=O)CCCc1ccccc1
inactive: [1] 5.85% | [2] 18.6% | [3] -2.95% | [4] 1% | [5] 33.5% | [6] 15.9%

N#CCCOCCNCCSC(=O)c1ccccc1
inactive: [1] 36.8% | [2] 4.05% | [3] 12.4% | [4] 6.65% | [5] 8.45% | [6] 4.25%

CC(=O)OCC1OC(SC2=NC(=O)CS2)C(OC(C)=O)C(OC(C)=O)C1OC(C)=O (stereo unspecified)
inactive: [1] 3.3% | [2] -1.8% | [3] 1.45% | [4] -6.6% | [5] -8.85% | [6] 17.4%

O=C1OC([C@H](O)c2cccnc2)c2ccccc21 (stereo partly specified)
inactive: [1] -17.1% | [2] -24.9% | [3] -39.4% | [4] -22.9% | [5] -26.1% | [6] -21.6%

CCC1NC(N=Nc2ccc([N+](=O)[O-])cc2)(P(=O)(OC(C)C)OC(C)C)OC1=O (stereo unspecified)
inactive: [1] 44.5% | [2] -43.5% | [3] 16.1% | [4] -15.8% | [5] 17.5% | [6] 10.8%

C=CC(C)(C)C1=CC(=O)C(OC)=CC1=O
inactive: [1] 1.75% | [2] -6.15% | [3] -3.7% | [4] -54.9% | [5] 4.15% | [6] -6.65%

COc1ccc(C#CC(=O)O)c(OC)c1
inactive: [1] -3.15% | [2] -2.1% | [3] 22.9% | [4] -30.6% | [5] -5.45% | [6] -9%

CN(C)C1=NC(NC2CCCCC2)(N(C)C)OC(N(C)C)=N1 (stereo unspecified)
inactive: [1] 1% | [2] -0.9% | [3] 3.2% | [4] 20.2% | [5] 1.9% | [6] 10.8%

N#CC(C(=O)O)=C1CCCCCC1
inactive: [1] 2.4% | [2] -1% | [3] 3.7% | [4] -1.8% | [5] 5.5% | [6] -0.8%

CN(C)c1ccc(C2(c3ccc(N(C)C)cc3)c3ccccc3C(=O)N2N)cc1
active: [5] 77.5%
inactive: [1] 54.1% | [2] 34.5% | [3] 18.2% | [4] 43.5% | [6] 21.7%

COC(=O)c1cccn1C(=O)c1ccc(C)c(OCc2ccccc2)c1[N+](=O)[O-]
inactive: [1] 1.6% | [2] -15.8% | [3] 4.95% | [4] -8.3% | [5] 18.5% | [6] 8.05%

O=C(O)c1cccc2c1CCCC2
inactive: [1] -2.7% | [2] 7.35% | [3] -21.6% | [4] 0.05% | [5] -11.6% | [6] 8.05%

NCCCCC(N)C(=O)O.[Cu+2] (stereo unspecified)
inactive: [1] -13.6% | [2] 3.95% | [3] -4.9% | [4] -6% | [5] -11.8% | [6] -22.8%

CCC(CC)CCC(=O)CC(C)C
inactive: [1] 23.9% | [2] -3.5% | [3] -15.6% | [4] 5.5% | [5] -19% | [6] 7.1%

CCOc1ccc(NC(=S)N/C=C(/C#N)C(N)=O)cc1
inactive: [1] -13.6% | [2] -26.4% | [3] -15.3% | [4] -14.2% | [5] -16.9% | [6] -3.5%

C#CCN(CC#C)C(=O)Nc1ccc(Cl)cc1
inactive: [1] -33.5% | [2] -21.4% | [3] -11.2% | [4] -47% | [5] -16.2% | [6] 3.45%

Cc1nn(-c2ccc([N+](=O)[O-])cc2)c2c1C(C)(C)C(C#N)=C(N)O2
inactive: [1] -9.9% | [2] -6.7% | [3] -3.5% | [4] -3.55% | [5] 0.65% | [6] 6.95%

CN=C(N)N/N=C(\c1ccccc1)c1ccc(Cl)cc1
inactive: [1] 43.4% | [2] 11.6% | [3] 43.1% | [4] 3.55% | [5] 34.6%
active: [6] 72.9%

O=[N+]([O-])c1ccc(-c2nnn(Cc3ccco3)c2N2CCCCC2)cc1
inactive: [1] 69.6%
active: [2] 70.7% | [3] 91.2% | [4] 84.2% | [5] 95.7% | [6] 81.3%

CN(C)c1ccc(/C=C\C(O)c2ccccc2)cc1 (stereo unspecified)
inactive: [1] 22.7% | [2] 11.3% | [3] 32.2% | [4] 7.6% | [5] 2.55% | [6] 42%

COc1cc(OC)cc(C2OC3=C(Nc4ccccc4N3)C2=O)c1 (stereo unspecified)
inactive: [1] 12.8% | [2] 16.1% | [3] 23.2% | [4] 19.4% | [5] 19.4% | [6] 28.1%

CC(=O)O/C1=C\CCCCCCCCCC1
inactive: [1] 6.95% | [2] -27.5% | [3] 28.3% | [4] 18.9% | [5] 13.5% | [6] -1.45%

CC(SC(=S)Nc1ccc(Cl)cc1)C(=O)O (stereo unspecified)
inactive: [1] 39.5% | [2] 1.15% | [3] 24.8% | [4] -42% | [5] 4.8% | [6] 12.3%

CC(=O)c1ccccc1
inactive: [1] 1.4% | [2] -12.9% | [3] -16.1% | [4] -5.7% | [5] -18.2% | [6] -23.8%

C/C(=N\NC(=S)N1CCC(c2ccccc2)CC1)c1ccccn1
inactive: [1] -24.3% | [2] 3.95% | [3] 0.25% | [4] -22.4% | [5] 4.65% | [6] 13.8%

COc1ccc(C2=C(OC(=O)N(C)C)c3cccn3-c3cc(Cl)ccc3S2)cc1
inactive: [1] -7.3% | [2] 2% | [3] 1.7% | [4] -1.85% | [5] -0.1% | [6] -5.95%

CCOC(C#CC(=O)C(C)C)OCC
inactive: [1] -17.2% | [2] 3.15% | [3] 0.85% | [4] 2.25% | [5] 27.4% | [6] 19.4%

Nc1cc(N)nc(S(=O)O)n1
inactive: [1] 18.9% | [2] 2.85% | [3] 16.1% | [4] 10.7% | [5] 19.8% | [6] 35.9%

NC(=O)C(F)(F)C(F)(F)C(N)=O
inactive: [1] -28.1% | [2] -16.8% | [3] -15% | [4] -51.6% | [5] 3.25% | [6] -1.9%
